Consider 7 compounds from PubChem BioAssay (NCATS).

Test [1] in a line: Primary qHTS for inhibitors of nuclear receptor binding SET domain protein 2 (NSD2) in an isogenic RCH-ACV NSD2 p.E1099K mutant (9B) (AID 1645876). For orientation: Quantitative high-throughput screening tests each substance at several concentrations.
Test [2] can be described thus: Primary qHTS for inhibitors of nuclear receptor binding SET domain protein 2 (NSD2) in an RCH-ACV wild type WT cells (2C) (AID 1645877).

Each structure is given as a SMILES string. Values joined by “and” are separate entries in the source; they are usually repeats but may differ in a detail not shown here. Equal entries are not always repeated. Inconclusive results are not listed. Active and inactive are the calls of the source. Calls come from the whole dose curve; as a rule, active = well fitted curve in the direction sought with a large enough effect; inconclusive = small, poorly fitted or top-dose-only effect, or another doubt; inactive = no such curve, though single readings can be large; an effect the other way counts as inactive or inconclusive.
Note: nearly all actives have a fitted effect of over 70% in size.
Potency is the fitted concentration of half-maximal effect.

As to `CNC(=O)c1c(F)cccc1Nc1nc(Nc2cc3c(cc2OC)CCN3C(=O)CN(C)C)nc2[nH]ccc12`, the Potency in test [1] was 5.15 µM (active) and 7.42 µM (active); in test [2] it was 3.25 µM (active) and 5.9 µM (active).

For `Cc1ccc(C(N)=O)cc1Nc1nccc(-c2cn(C(C)C)c3cnccc23)n1`, the Potency in test [1] was 3.32 µM (active); in test [2], 1.66 µM (active).

In the case of `CN1CCN(c2ccc3nc(-c4c(N)c5c(F)cccc5[nH]c4=O)[nH]c3c2)CC1`, the Potency in test [1] is 1.3 µM (active) and 742 nM (active); in test [2] it was 1.16 µM (active) and 742 nM (active).

With `CC[C@H](CO)Nc1nc(NCc2ccccc2)c2ncn(C(C)C)c2n1`, the Potency is 14.8 µM (active) in test [1] and 13.2 µM (active) in test [2].

For `CCS(=O)(=O)c1cccc(-c2cc(C(=O)NC3CCN(C)CC3)c(C)c3[nH]c4ncc(C)cc4c23)c1`, the Potency in test [1] was 113 nM (active) and 166 nM (active); in test [2], 35.8 nM (active) and 41.7 nM (active).

As to `CC[C@@H]1C(=O)N(C)c2cnc(Nc3ccc(C(=O)NC4CCC(N5CCN(CC6CC6)CC5)CC4)cc3OC)nc2N1C(C)C` (some centres undefined), the Potency in test [1] was 36.5 nM (active) and 16.3 nM (active) and 41.7 nM (active); in test [2], 36.5 nM (active) and 41.1 nM (active) and 37.2 nM (active).

For the compound `CCN(CC)CCNC(=O)c1ccc2nc(-c3ccccc3)c(-c3ccc(CN4CCC(n5c(=O)[nH]c6ccccc65)CC4)cc3)nc2c1`, the Potency in test [1] was 2.58 µM (active) and 3.32 µM (active); in test [2], 2.58 µM (active) and 4.17 µM (active).
